HSF1 inh: HSF1 inhibition; activity change, negative = inhibition, % at 7.5 µM (by protocol); NIH3T3-HGL HSE-luciferase, MG132-induced, luminescence 8 h; active compounds read low; 300,000 compounds, 0.77% hits;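 active = more than half of replicate wells show activity change below -50%, luminescence cut by over half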;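 also: luciferase reports HSF-1 transcriptional activity via heat shock element; 0% = median of DMSO wells and -100% = zero luminescence signal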
FXN GAA850 act: activators of GAA850 frataxin (FXN) promoter; HEK293 lucGAA850 FXN promoter luciferase reporter, 24 h; percent of 10 µM SAHA response; activation, % at 6 µM; 360,000 compounds, 0.56% hits;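 active = activation above the average of all compounds screened plus 3 SD, cutoff fixed separately per campaign, cut at about 7.5% in these data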;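 also: 0% = DMSO wells and 100% = 10 µM SAHA wells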
HSP90 inh: inhibitors of HSP90 luciferase refolding in rabbit reticulocyte lysate; luciferase refolding luminescence, 3 h; inhibition, % at 5.6 µM; 290,000 compounds, 0.91% hits;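 active = inhibition above the screen-wide mean plus 3 SD, computed separately per campaign, cut at about 16% in these data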;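 also: 0% = DMSO wells and 100% = 60 µM geldanamycin wells; inhibitors lower the luminescence because luciferase stays unfolded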
SMARCA2 act: SMARCA2 function activation, primary screen. MG213 cells, MMTV-luciferase reporter, dexamethasone, overnight. activation, % at 9.1 µM. 370,000 compounds, 1% hits; in the data active = activation above about 7.8%;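 also: 0% = vehicle wells and 100% = reference activator wells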
AI-2 QS modul: modulators of Vibrio harveyi AI-2 quorum sensing system. 300,000 compounds, 0.4% hits. AID 2094. Vibrio harveyi JMH597 AI-2 luminescence/OD600 ratio, 9 h; active compounds read low; strain lacks LuxN and CqsS sensors; 0 = neutral-control median. activity change, % at 7.5 µM; in the data active = activity change below about -75%, passing the limit was not always enough;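 also: luminescence divided by OD600 gain over 9 h not by final OD600 alone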
PG9 binder: binds the HIV-1 gp120 antibody PG9 | 360,000 compounds, 0.43% hits | TR-FRET gp120-PG9 antibody binding | AID 624416 | inhibition, % at 6.7 µM; in the data active = inhibition above about 8.5%
PG9 bind confirm: PG9 antibody binding, confirmed | AID 651571 | shares compounds with PG9 binder | inhibition, % at 6.7 µM | TR-FRET PG9 antibody binding, biochemical | 1,500 compounds, 90% hits; in the data active = inhibition above about 9%
PGV04 Ab binding: PGV04 control antibody binding, counter-screen; AID 651604; TR-FRET PGV04 antibody-gp120 binding, biochemical; inhibition, % at 6.7 µM; shares compounds with PG9 binder; 1,500 compounds, 95% hits; in the data active = inhibition above about 9.5%
Active calls of the source: *; · = no result shown; ! = not confirmed by another sample. Shown are actives, neighbours in structure and some others; about 3.4% of the full set was active somewhere.

SMILES | HSF1 inh | FXN GAA850 act | HSP90 inh | SMARCA2 act | AI-2 QS modul | PG9 binder | PG9 bind confirm | PGV04 Ab binding
Cc1ccc2cc(C#N)c(NCc3ccccc3)nc2c1 | 2 | 1 | 1 | -6 | 10 | 35* | 30* | 55*
O=C(c1ccco1)N1CCN(c2nc(C3CC3)nc3c2nnn3Cc2ccccc2Cl)CC1 | 15 | 2 | 3 | -1 | 11 | -1 | · | ·
CC(=O)c1ccc(N2CCN(C(=O)c3ccc(-c4ccccc4)cc3)CC2)cc1 | 0 | 0 | -1 | 1 | 47 | 26* | 44* | 54*
O=c1[nH]c(SCCOc2ccccc2)nc2ccccc12 | 30 | 3 | -3 | 0 | 17 | 40* | 33* | 52*
Cc1ccc(CNC(=O)c2cc3c(s2)CN(Cc2ccccc2)C3)cc1 | -3 | 2 | 1 | -1 | 5 | 18* | 20* | 21*
CC(C)CCNC(=O)CCCn1c(=O)[nH]c2ccc(Br)cc2c1=O | -2 | 2 | 2 | -2 | 17 | 0 | · | ·
COC(=O)[C@]12C[C@H](CC(=O)NCCc3ccccc3OC)C(=O)N(Cc3ccco3)C1=C[C@H](C1CCCC1)O[C@@H]2C | · | · | · | -2 | · | · | · | ·
O=C(COC(=O)c1ccccc1-n1cnnn1)c1ccc(Br)cc1 | -41 | -3 | · | -1 | 21 | 10* | 11* | 16*
CCOC(=O)[C@]12CCCC=C1N(Cc1ccc(OC)cc1)C(=O)[C@@H]2CC(=O)NCC12CC3CC(CC(C3)C1)C2 | · | · | · | -3 | · | · | · | ·
CC(c1ccccc1)n1cc(C(=O)NCCCN2CCCC2)nn1 (stereo not drawn) | · | · | · | -1 | · | · | · | ·
O=C(OCc1cn([C@H]2C[C@H](c3ccccc3)N(Cc3cccs3)C[C@@H]2O)nn1)c1ccccc1 | · | -1 | · | 6 | · | 0 | · | ·
O=C(Nc1c(-c2ccc(Cl)cc2)[nH][nH]c1=O)c1ccccn1 | · | · | · | 0 | · | -1 | · | ·
CON(c1nc(Cl)nc(N(C)C)n1)S(=O)(=O)c1ccc(C)cc1 | 3 | 1 | -2 | -1 | 14 | 10* | 6 | 8
CC(=O)OC[C@]12CC[C@H]3[C@@](C)(CC[C@H]4C(C)(C)CCC[C@]34C)[C@@H]1CC(C1=CC(=O)OC1O)O2 (stereo partly drawn) | · | -15 | · | -7 | · | -1 | · | ·
O=C(Nc1ccccc1)c1cnc(-c2ccccc2)nc1-c1ccccc1 | -2 | 0 | 3 | -2 | 25 | 16* | 20* | 28*
COc1ccc2c(c1)C(=NNc1ccc(C(=O)O)cc1)c1cc(OC)ccc1-2 | 6 | -1 | -8 | -1 | 9 | -3 | · | ·
CCOC(=O)C1CCCN(C(=O)c2ccc3oc(Cc4ccccc4)nc3c2)C1 (stereo not drawn) | 34 | 1 | -8 | 4 | 25 | 12* | 5 | 7
COC(=O)c1cc2oc(C)cc2n1CC(=O)Nc1cc(C)cc(C)c1 | -3 | 0 | -1 | -3 | -15 | 9.2* | 16* | 26*
CCc1nnc(NC(=O)c2ccc(Cl)c(S(=O)(=O)N3CCc4ccccc4C3)c2)s1 | -2 | 0 | 1 | 0 | 17 | 20* | 24* | 34*
CCc1c(C(=O)O)[nH]c2ccc(Br)cc12 | -3 | 1 | 3 | 0 | 14 | 14* | 26* | 27*
O=C(COC(=O)c1cccnc1Cl)c1ccc2c(c1)OCCO2 | 5 | 3 | 6 | 2 | 7 | -1 | · | ·
Cc1ccsc1C(=O)Nc1ccc(O)c(-c2nc3ccccc3s2)c1 | 2 | 1 | 1 | 3 | 9 | 51* | 58* | 78*
COC(=O)c1cc(Br)c(=O)n(-c2cccc(F)c2)c1 | -10 | 0 | -2 | 0 | -3 | 11* | 19* | 23*
Fc1ccc(Cn2ccc3ccc(-c4ccc5ccn(Cc6ccc(F)cc6F)c5c4)cc32)c(F)c1 | · | · | · | -1 | · | · | · | ·
Cc1nn(CC(=O)Nc2ccc(Cl)cc2Cl)c(=O)c2ccccc12 | -2 | 3 | -1 | -1 | -22 | 9.1* | 25* | 40*
SMILES | HSF1 inh | FXN GAA850 act | HSP90 inh | SMARCA2 act | AI-2 QS modul | PG9 binder | PG9 bind confirm | PGV04 Ab binding
Clc1ccc(-c2csc(NCC3CCCO3)n2)cc1 (stereo not drawn) | · | · | · | -1 | · | -4 | · | ·
Cc1c(C(=O)Nc2nccs2)oc2ccc(Br)cc12 | · | 7 | · | 4 | · | 10* | 12* | 15*
Cc1cccc(C)c1-n1nnnc1C(c1ccnc2ccccc12)N(Cc1ccccc1)Cc1ccccc1 (stereo not drawn) | · | · | · | 4 | · | -1 | · | ·
CCC(C)NC(=O)C1CCN(S(=O)(=O)c2ccc3[nH]c(=O)ccc3c2)CC1 (stereo not drawn) | -30 | 0 | -8 | -3 | 8 | 0 | · | ·
CCCCS(=O)(=O)N1CCCc2nc(-c3ccc(F)cc3)ccc21 | · | · | · | -2 | · | 1 | · | ·
Cc1cc2cc(CN3C(=O)c4ccccc4C3=O)ccc2n1C | 1 | 2 | 3 | 3 | 52 | 31* | 39* | 63*
O=C(O)c1ccc(-c2nc(-c3ccc(Cl)cc3)cs2)cc1 | 11 | 6 | 2 | 4 | 25 | -1 | · | ·
CCOC(=O)C1=C(C(=O)OCC)C2N(Cc3ccc(C(F)(F)F)cc3)c3ccccc3[C@@]23C[C@@H](C(=O)OC)N(S(=O)(=O)c2cccs2)C3=N1 (stereo partly drawn) | · | · | · | -5 | · | -1 | · | ·
N#Cc1cccc(NC(=O)CSc2nnc(-c3n[nH]c4ccccc34)o2)c1 | 35 | 3 | 1 | -2 | 37 | 9.4* | 8 | 10*
O=C(Cn1nnc(-c2ccccc2NC(=O)c2ccccc2F)n1)NC1CCCC1 | -9 | -1 | 2 | 2 | 4 | 12* | 40* | 43*
COC(=O)[C@]12C[C@H](CC(=O)NCc3cccs3)C(=O)N(Cc3cccc4ccccc34)C1=C[C@H](C(C)C)O[C@@H]2C1CC1 | · | · | · | -3 | · | · | · | ·
CON(c1nc(Cl)nc(N(C)C)n1)S(=O)(=O)c1ccccc1Cl | -5 | -1 | 2 | 0 | 5 | 0 | · | ·
CSc1sc(-c2nnc(SCC(=O)Nc3ccc(Cl)cc3)n2C)c2c1C=CCC2 | 7 | -1 | 0 | -3 | 13 | 29* | 38* | 52*
CCCCn1c(SCC(=O)NCc2ccccc2)nc2ccc(N3CCOCC3)cc2c1=O | -8 | 0 | 8 | -4 | 2 | 19* | 35* | 56*
COP(=O)(O)CCOCCC(CC(C)C)NC(=O)OCc1ccccc1 (stereo not drawn) | · | · | · | -2 | · | · | · | ·
N#Cc1c(N2CCCCC2)nc(N)c2c(N)nc3c(c12)CC(CCl)O3 (stereo not drawn) | -7 | -1 | -4 | -3 | 8 | 21* | 23* | 35*
NC(N)=NS(=O)(=O)c1ccc(NC(=S)NC(=O)c2ccc3c(c2)OCO3)cc1 | -16 | 2 | 1 | -4 | 2 | 9.5* | 15* | 22*
O=C(Nc1ccc(Cl)cc1C(=O)c1ccccn1)c1ccccc1 | · | 2 | · | 2 | · | 0 | · | ·

Source: PubChem BioAssay
